Results as given in the supplement of paper PMC10338343.
± gives the standard deviation.

How the values were obtained:
[1] = tested on: MILI (PIWIL2) piRISC loaded with L1MC piRNA (26 nt); assay: pre-steady-state target cleavage rate (min^-1); guide: L1MC piRNA 5'p-UAACUAAAUACUAUGCAAGCUGUAGG; higher = faster piRNA-guided slicing of the target; settings: auxiliary factor: 500 nM mouse GTSF1;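 further: 1 nM active piRISC with 0.1 nM target library at 33 °C single turnover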
In short: (§1)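 Cleave-'n-Seq measured uncleaved targets by sequencing after a transcribed, DNA-blocked target RNA library […] was mixed with 1 nM active affinity-purified piRISC holding one synthetic guide, with or without 500 nM GTSF1 partner protein, at 33 °C in HEPES–potassium acetate buffer for 0–8 or 0–960 min. Counts were normalised to depth and to weakly complementary targets, three trials were pooled, and k3 was capped at 0.0001 min^-1. A burst-and-steady-state fit gave the pre-steady-state cleavage rate.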

[2] = tested on: EfPiwi piRISC loaded with L1MC piRNA (26 nt); assay: pre-steady-state target cleavage rate (min^-1); auxiliary factor: 500 nM Ephydatia muelleri Gtsf1; guide: L1MC piRNA 5'p-UAACUAAAUACUAUGCAAGCUGUAGG; MIWI and MILI are mouse PIWI proteins and EfPiwi is from a freshwater sponge; tags in brackets are library labels; higher = faster piRNA-guided slicing of the target
In short: as §1

| Sequence | pre-steady-state target cleavage rate [1] | pre-steady-state target cleavage rate [2] |
| --- | --- | --- |
| UCCUCCUACUGCUUGCAUAGUAUUUUCAAA | 0.0284 ± 0.0085 | 0.00274 ± 0.0026 |
| UCCUGCUACAGCUUGCAUAGUAAUUUGUUA | 0.245 ± 0.053 | 0.00579 ± 0.002 |
| UCCUGCUACAGCUUGCAAAGUAUUUAGAAA | 0.159 ± 0.033 | 0.00352 ± 0.002 |
| UCCUGGAUCAGCUUGCAUAGUAUAUAGAUA | 0.0407 ± 0.013 | 0.00301 ± 0.0023 |
| UCCUGGAUCAGCUUGCAUAGUAUAAAGUAA | 0.11 ± 0.024 | 0.00455 ± 0.0038 |
| UCCUGCUUCAGCUUGCAUAGUAUUUAGAAA | 0.195 ± 0.037 | 0.00434 ± 0.0021 |
| UCCUCCUAGAGCUUGCAUAGAAUUUAGUUA | 0.0513 ± 0.0099 | 0.00468 ± 0.0013 |
| UCCUGCUACAGCUUGCAUAGUCUUUAGUUA | 0.122 ± 0.019 | 0.00416 ± 0.001 |
| UCCUGGUACACCUUGCAUAGUAUUUAGAAA | 0.13 ± 0.043 | 0.0037 ± 0.0035 |
| UCCUGGAACAGCUUGCAUACUAUUUUGUUA | 0.0261 ± 0.0092 | 0.00252 ± 0.0023 |
| UCCUGCUACAGCUUGCAUAGAAUUUAGAAA | 0.0373 ± 0.015 | 0.00251 ± 0.0016 |
| UCCUCCUAGAGCUUGCAUAGUAUUUACUUA | 0.146 ± 0.03 | 0.00356 ± 0.0033 |
| UCCUGCUACAGCUUGGAUAGAAUUUAGUUA | 0.0646 ± 0.014 | 0.0053 ± 0.0018 |
| UCCUGGAACAGCUUGCUUAGUAUUAAGUUA | 0.179 ± 0.026 | 0.00237 ± 0.002 |
| UCCUCCUACAGCUUCCAUAGUAUUUACUUA | 0.0137 ± 0.0064 | 0.00277 ± 0.0024 |
| UCCUGCUACAGCUUGCAUAGUUUUUAGAAA | 0.0163 ± 0.0061 | 0.00343 ± 0.0019 |
| UCCUGCAUGAGCUUGCAUAGUAUUUAGAAA | 0.157 ± 0.028 | 0.00569 ± 0.0021 |
| UCCUGCUACAGCUUGCAUUGUAUUUAGAUA | 0.106 ± 0.017 | 0.00283 ± 0.0018 |
| UCCUGGAUGUGCUUGCAUAGUAUUUAGUAUA | 0.131 ± 0.019 | 0.00507 ± 0.0027 |
| UCCUGCUACAGCAUGCAUACUAUUUAGUUA | 0.148 ± 0.028 | 0.00525 ± 0.0021 |

| Sequence | pre-steady-state target cleavage rate [1] | pre-steady-state target cleavage rate [2] |
| --- | --- | --- |
| UCCUGGAACAGCUUGCAUAAGUAUUUAGUUA | 0.00757 ± 0.004 | 0.00284 ± 0.0024 |
| UCCUGGAUCAGGUUGCAUAGUAUUUAGAAA | 0.185 ± 0.029 | 0.00341 ± 0.0019 |
| UCCUCCUACAGCUUGCAUAGUAUUUUGUAA | 0.092 ± 0.019 | 0.0056 ± 0.003 |
| UCCUCCUACAGCUUGCAAAGAAUUUAGUUA | 0.0165 ± 0.0051 | 0.0033 ± 0.0027 |
| UCCUGCUACAGCUUGCAUAGAAUUUAGUUA | 0.0612 ± 0.014 | 0.00582 ± 0.0022 |
| UCCUGGAACAGCUUGCAUAGUAAUUAGAUA | 0.0936 ± 0.022 | 0.00318 ± 0.0015 |
| UCCUCCUACAGCUUGCAUACUAAUUAGUUA | 0.0267 ± 0.0069 | 0.00358 ± 0.0017 |
| UCCUCCUACAGCUUGCAAUCUAUUUAGUUA | 0.0266 ± 0.0058 | 0.00376 ± 0.0036 |
| UCCUCCUUCAGCUUGCAUAGUAUUUAGAAA | 0.119 ± 0.021 | 0.00603 ± 0.0031 |
| UCCUGGAUGAGCUUGGCAUAGUAUUUAGUUA | 0.224 ± 0.054 | 0.0123 ± 0.0039 |
| UCCUGGAACAGGUUGCAUAGUAUUUAGAAA | 0.163 ± 0.026 | 0.00261 ± 0.0017 |
| UCCUCCUACAGCUUGCAUAGUAUUUAGUGA | 0.186 ± 0.034 | 0.00553 ± 0.0017 |
| UCCUGCUACAGCUUGCAUAGUAAUUACUUA | 0.057 ± 0.017 | 0.0026 ± 0.0026 |
| UCCUGGAUGAGCUUGCAAAGUAUUUAGAAA | 0.0447 ± 0.013 | 0.00395 ± 0.0031 |
| UCCUGGUACAGCUUGCAUAGAAUUUAGUUA | 0.229 ± 0.08 | 0.00314 ± 0.0023 |
| UCCUGGAUCAGCUUGCAUAGUAUUUAAUUA | 0.0429 ± 0.0097 | 0.00916 ± 0.0034 |
| UCCUCCUACAGCUUGGAUAGUAUUUACAAA | 0.021 ± 0.0081 | 0.00267 ± 0.0022 |
| UCCUGCAACAGCUUGCAUAGUAUUUAGAUA | 0.125 ± 0.024 | 0.00372 ± 0.002 |
| UCCUGGAACAGCUUCCAUAGUAUUUAGUAA | 0.0767 ± 0.03 | 0.00376 ± 0.0014 |
| UCCUCCUACAGCUUGCAUAGAUUUAGUUA | 0.00908 ± 0.0047 | 0.00442 ± 0.0029 |

| Sequence | pre-steady-state target cleavage rate [1] | pre-steady-state target cleavage rate [2] |
| --- | --- | --- |
| UCCUGCUACAGCAUGCAUAGUAUUUAGAUA | 0.179 ± 0.033 | 0.00378 ± 0.0015 |
| UCCUGGAACAGCUUGCUAUAGUAUUUAGUUA | 0.028 ± 0.0077 | 0.00682 ± 0.0023 |
| UCCUCCUACAGCUUGCAUACUAUUUAGUAA | 0.0473 ± 0.012 | 0.00454 ± 0.0033 |
| UCCUGGUACAGCUUGCUAUAGUAUUUAGUUA | 0.0224 ± 0.009 | 0.00339 ± 0.0031 |
| UCCUGGUACAGCUUGCAUUGUAUUUUGUUA | 0.0604 ± 0.018 | 0.00266 ± 0.0026 |
| UCCUGGAACAGCUUGCAAUAGUAUUUAGUUA | 0.0492 ± 0.013 | 0.0183 ± 0.0054 |
| UCCUCCUACAGCUUGCAUAGUAUUAAGAUA | 0.125 ± 0.032 | 0.00411 ± 0.0022 |
| UCCUGGAUCAGCUUGCUAUAGUAUUUAGUUA | 0.0101 ± 0.0052 | 0.00528 ± 0.0019 |
| UCCUGGAUGAGCUUGCAUAGUAUAAAGUUA | 0.255 ± 0.047 | 0.00848 ± 0.0042 |
| UCCUGCUACAGGUUGCAUAGAAUUUAGUUA | 0.0387 ± 0.0083 | 0.00649 ± 0.0018 |
| UCCUGCUACUGCUUGCAUAGUAUUUACAAA | 0.0206 ± 0.0071 | 0.00262 ± 0.0024 |
| UCCUGGAACAGCUUGCCAUAGUAUUUAGUUA | 0.163 ± 0.018 | 0.0042 ± 0.0019 |
| UCCUGGAUCAGCUUGCAUAGUAUUUAGCUUA | 0.149 ± 0.021 | 0.0068 ± 0.0026 |
| UCCUGGAUGACCUAGCAUAGUAUUUAGUUA | 0.0953 ± 0.022 | 0.0121 ± 0.0072 |
| UCCUGCUACAGCUUGCAUAGUAAUUAGUAA | 0.133 ± 0.025 | 0.00441 ± 0.0018 |
| UCCUGGAACAGCUUGCAUAGUAUUUGUUA | 0.0747 ± 0.021 | 0.00531 ± 0.0019 |
| UCCUCCUACAGCUUGCAUUGUAUUUAGAAA | 0.0778 ± 0.019 | 0.00363 ± 0.0015 |
| UCCUCCUACAGCUUGCAUAGUUAAUAGUUA | 0.0685 ± 0.022 | 0.00703 ± 0.0035 |
| UCCUGGUUGAGCUUGCAUAGUAUUUUCAAA | 0.0103 ± 0.006 | 0.00218 ± 0.0021 |
| UCCUCCUACAGCUUGCAUAGUAAAAAGUAA | 0.0657 ± 0.019 | 0.00344 ± 0.0029 |
